This passage reports outcome and AC50 results from PubChem BioAssay (EPA / NIEHS).

Records with an inconclusive call do not appear. Activity calls are given as the source filed them. Rule for the calls: active = hit-call score of the fitted dose curve at least 0.9, where 1 is the maximum; inconclusive = response in the unintended direction; inactive = score below 0.9.

Assay [1] concerns the target Luciferin 4-monooxygenase (Photinus pyralis) (UniProt P08659). The experiment in a line: CCTE_Simmons_QuantiLum_inhib_2: CCTE's Firefly Luciferase Inhibition Assay, Simmons Lab (AID 2283767).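 For AC50: potency for inhibitors that lower luciferase luminescence relative to DMSO.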 The procedure, abridged:
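Eight-point titrations of each chemical, 5 nM–87.5 uM final in 0.5% DMSO, were run in three biological replicates against recombinant luciferase for 30 min at 37C. Bioluminescence signal loss, read on reagent injection, gave the inhibition endpoint.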

In assay [2] the test system is chicken Androgen Receptor (AR), gene 422165. The experiment in a line: ATG_chAR_XSP1: Attagene TRANS-FACTORIAL Multi-Species (XSP1) HepG2 Assay for chicken Androgen Receptor (AR) (AID 2283768). The procedure, abridged:
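Reporter mRNA read by RT-PCR with fluorescent labelling and capillary electrophoresis 24 h after chemical dosing of transiently transfected HepG2 cells. Chicken AR-Gal4 chimera, partially stimulated with 3 nM 6-alpha-fluorotestosterone; activity fitted upward relative to DMSO.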

Assay [3] addresses zebrafish Estrogen Receptor (ESR1), esr1 (gene 259252) (UniProt P57717). Description: ATG_zfER1_XSP1: Attagene TRANS-FACTORIAL Multi-Species (XSP1) HepG2 Assay for zebrafish Estrogen Receptor (ESR1) (AID 2283772). The procedure, abridged:
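Reporter mRNA induction, gauged via RT-PCR/capillary electrophoresis fluorescence relative to DMSO controls, in HepG2 cells transiently carrying GAL4-UAS reporter units; 24 h dosing.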

Assay [4] concerns zebrafish Estrogen Receptor (ESR2B), gene 317733. The experiment in a line: ATG_zfER2b_XSP1: Attagene TRANS-FACTORIAL Multi-Species (XSP1) HepG2 Assay for zebrafish Estrogen Receptor (ESR2B) (AID 2283773). The method, boiled down: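 Human hepatoma HepG2, transiently transfected with multi-reporter units; exogenous zebrafish ESR2B-Gal4 activity measured. Exposure 24 h alongside 3 nM 6-alpha-fluorotestosterone to partly stimulate AR.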

Assay [5] has as its system frog Estrogen Receptor (ESR2), gene 100174814. The experiment in a line: ATG_frER2_XSP1: Attagene TRANS-FACTORIAL Multi-Species (XSP1) HepG2 Assay for frog Estrogen Receptor (ESR2) (AID 2283774). The method, boiled down: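 Multiplexed TRANS-format reporter assay in human hepatoma HepG2: chimeric nuclear receptor-Gal4 activity reported as mRNA induction at 24 h, detected by fluorescent RT-PCR products on capillary electrophoresis and fitted upward from DMSO baseline.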

Assay [6] can be described thus: ACEA_AR_agonist_AUC_viability: ACEA Biosciences xCELLigence Real-Time Cell Analysis on Androgen Receptor Agonism for Viability (AID 2283775).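 For AC50: viability read 80 hours after compound addition.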 The method, boiled down:
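Viability endpoint from xCELLigence impedance in 22Rv1 prostate cells at 80 h. Eight-point series, 100 uM maximum final.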

A short description of assay [7]: ACEA_AR_antagonist_AUC_viability: ACEA Biosciences xCELLigence Real-Time Cell Analysis on Androgen Receptor Antagonism for Viability (AID 2283776).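 Note: 22Rv1 human prostate cancer cells growing on impedance electrode plates; hits lower the growth signal relative to DMSO meaning cytotoxicity.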 The method, boiled down: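 22Rv1 prostate cells, continuous dosing up to 100 uM final (0.5% DMSO max), duplicate plates. Growth measured by impedance; AUC at 80 h, loss of signal vs DMSO.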
In assay [8] the test system is frog Estrogen Receptor (ESR1), gene 398734. Description: ATG_frER1_XSP1: Attagene TRANS-FACTORIAL Multi-Species (XSP1) HepG2 Assay for frog Estrogen Receptor (ESR1) (AID 2283777). The procedure, abridged: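 After transient transfection and 24 h compound treatment, total RNA from HepG2 cells was reverse-transcribed, amplified, FAM-labeled and resolved by capillary electrophoresis. Signal increases were fitted against DMSO controls.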

Assay [9] deals with zebrafish Estrogen Receptor (ESR2A), gene 317734. Description: ATG_zfER2a_XSP1: Attagene TRANS-FACTORIAL Multi-Species (XSP1) HepG2 Assay for zebrafish Estrogen Receptor (ESR2A) (AID 2283778). The procedure, abridged: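 Gain-of-signal reporter transcription readout from GAL4-UAS units in transiently transfected HepG2 cells, 24 h exposure, 3 nM 6-alpha-fluorotestosterone co-present. Detection by RT-PCR with capillary electrophoresis fluorescence.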

For assay [10], the target named is chicken Estrogen Receptor (ESR1), ESR1 (gene 396099) (UniProt P06212). The experiment in a line: ATG_chERa_XSP1: Attagene TRANS-FACTORIAL Multi-Species (XSP1) HepG2 Assay for chicken Estrogen Receptor (ESR1) (AID 2283779). The method, boiled down:
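Gain-of-signal reporter transcription, relative to DMSO, was scored in transiently transfected HepG2 cells after a 24 h dose. Fluorescence intensity of amplified, digested reporter cDNA fragments served as the endpoint.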

Assay [11] concerns turtle Estrogen Receptor (ESR1), gene 101933533. The experiment in a line: ATG_trERa_XSP1: Attagene TRANS-FACTORIAL Multi-Species (XSP1) HepG2 Assay for turtle Estrogen Receptor (ESR1) (AID 2283781). The method, boiled down: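 Cell-based chimeric NR-Gal4 transactivation; HepG2; 24 h dosing; mRNA reporter detected by RT-PCR and capillary electrophoresis fluorescence.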
Assay [12] is described as follows: STM_H9_NormalizedViability: Cytotoxicity Assessment at 120 hours in the Stemina devTOX quickPredict H9 human embryonic stem cell (hESC)-based Assay (AID 2283784). The procedure, abridged: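 Here, H9 cells received test compound with daily medium renewal. Each plate included methotrexate references (1uM, 5 nM), 0.1% DMSO and media blanks; CellTiter-Fluor RFU was normalized to DMSO.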

A short description of assay [13]: ACEA_ER_AUC_viability: ACEA Biosciences xCELLigence Real-Time Cell Analysis on Estrogen Receptor Agonism for Viability (AID 2283782).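 Note: hit means loss of impedance signal meaning reduced cell growth or viability.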 The procedure, abridged: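 Continuous-exposure impedance cell analysis uses T-47D cells in charcoal-stripped serum, eight 1:4 dilutions topping at 100 uM final, biological duplicate. Area under the growth curve at 80 h is fitted against DMSO baseline.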

For another assay, the target named is AR (gene 367) (UniProt P10275). The experiment in a line: ACEA_AR_agonist_80hr: ACEA Biosciences xCELLigence Real-Time Cell Analysis on Androgen Receptor Agonism for Proliferation (AID 2283783).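 Note: hits increase impedance growth signal above DMSO baseline.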 The procedure, abridged: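 Real-time cell-growth kinetics were recorded by electrode impedance in 22Rv1 cells exposed to test chemicals up to 100 uM final; the 80 h timepoint served as the readout, fitted upward relative to DMSO controls, in biological duplicate.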
Chain of AR (gene 367) (P10275 whole entry, looked up): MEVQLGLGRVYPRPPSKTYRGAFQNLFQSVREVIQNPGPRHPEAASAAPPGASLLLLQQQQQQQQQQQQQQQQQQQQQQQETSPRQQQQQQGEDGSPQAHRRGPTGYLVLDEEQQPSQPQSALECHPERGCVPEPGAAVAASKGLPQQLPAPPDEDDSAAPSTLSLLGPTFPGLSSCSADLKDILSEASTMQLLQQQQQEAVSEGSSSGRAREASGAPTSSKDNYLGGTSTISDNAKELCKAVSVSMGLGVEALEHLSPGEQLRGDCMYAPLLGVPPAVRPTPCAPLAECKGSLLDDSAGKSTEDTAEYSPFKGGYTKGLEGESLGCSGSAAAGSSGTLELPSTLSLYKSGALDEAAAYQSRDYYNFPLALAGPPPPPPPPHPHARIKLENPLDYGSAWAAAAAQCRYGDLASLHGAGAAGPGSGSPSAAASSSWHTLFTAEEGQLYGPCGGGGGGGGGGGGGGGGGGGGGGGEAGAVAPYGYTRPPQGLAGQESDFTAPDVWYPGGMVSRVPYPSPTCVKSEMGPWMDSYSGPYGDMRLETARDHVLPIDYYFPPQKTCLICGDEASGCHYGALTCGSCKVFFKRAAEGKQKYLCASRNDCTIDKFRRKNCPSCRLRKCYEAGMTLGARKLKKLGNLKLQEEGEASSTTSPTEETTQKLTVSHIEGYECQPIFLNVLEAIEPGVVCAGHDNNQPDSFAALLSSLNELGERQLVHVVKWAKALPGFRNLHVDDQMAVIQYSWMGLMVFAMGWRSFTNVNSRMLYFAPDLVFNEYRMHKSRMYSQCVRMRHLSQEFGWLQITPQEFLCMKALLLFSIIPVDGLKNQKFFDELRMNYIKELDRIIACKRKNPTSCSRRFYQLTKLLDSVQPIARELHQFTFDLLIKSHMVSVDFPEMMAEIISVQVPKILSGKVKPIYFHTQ

Chain of Luciferin 4-monooxygenase (Photinus pyralis) (P08659 whole entry, looked up): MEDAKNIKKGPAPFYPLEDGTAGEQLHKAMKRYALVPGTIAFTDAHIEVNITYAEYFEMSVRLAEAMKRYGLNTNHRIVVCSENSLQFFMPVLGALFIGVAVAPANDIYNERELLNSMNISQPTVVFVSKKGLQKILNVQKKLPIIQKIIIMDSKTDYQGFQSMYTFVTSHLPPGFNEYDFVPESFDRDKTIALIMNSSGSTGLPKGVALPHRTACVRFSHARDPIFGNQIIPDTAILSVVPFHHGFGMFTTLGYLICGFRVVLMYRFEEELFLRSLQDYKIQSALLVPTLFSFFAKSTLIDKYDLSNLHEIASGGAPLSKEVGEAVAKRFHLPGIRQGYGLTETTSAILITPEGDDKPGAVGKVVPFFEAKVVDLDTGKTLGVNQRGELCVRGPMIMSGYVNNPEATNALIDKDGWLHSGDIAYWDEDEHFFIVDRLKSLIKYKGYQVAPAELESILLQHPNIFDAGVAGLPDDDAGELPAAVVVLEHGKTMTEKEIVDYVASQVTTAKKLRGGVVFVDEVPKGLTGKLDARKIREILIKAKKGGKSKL
Chain of zebrafish Estrogen Receptor (ESR1), esr1 (gene 259252) (P57717 whole entry, looked up, the tested form may be a part): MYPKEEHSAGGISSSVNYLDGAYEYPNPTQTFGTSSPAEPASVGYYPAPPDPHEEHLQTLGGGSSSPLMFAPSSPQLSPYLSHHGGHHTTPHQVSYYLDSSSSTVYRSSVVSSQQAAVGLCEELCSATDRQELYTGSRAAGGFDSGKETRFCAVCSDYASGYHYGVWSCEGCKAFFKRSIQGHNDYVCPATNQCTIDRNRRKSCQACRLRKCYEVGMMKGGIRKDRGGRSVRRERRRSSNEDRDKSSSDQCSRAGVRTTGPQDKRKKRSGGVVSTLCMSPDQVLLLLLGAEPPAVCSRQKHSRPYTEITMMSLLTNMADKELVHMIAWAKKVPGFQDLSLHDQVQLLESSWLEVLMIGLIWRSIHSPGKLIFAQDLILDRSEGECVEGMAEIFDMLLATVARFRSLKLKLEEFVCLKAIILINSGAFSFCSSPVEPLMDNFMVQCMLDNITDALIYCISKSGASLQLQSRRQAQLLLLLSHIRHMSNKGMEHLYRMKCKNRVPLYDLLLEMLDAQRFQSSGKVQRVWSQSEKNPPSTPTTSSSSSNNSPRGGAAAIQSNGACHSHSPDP
Chain of chicken Estrogen Receptor (ESR1), ESR1 (gene 396099) (P06212 whole entry, looked up, the tested form may be a part): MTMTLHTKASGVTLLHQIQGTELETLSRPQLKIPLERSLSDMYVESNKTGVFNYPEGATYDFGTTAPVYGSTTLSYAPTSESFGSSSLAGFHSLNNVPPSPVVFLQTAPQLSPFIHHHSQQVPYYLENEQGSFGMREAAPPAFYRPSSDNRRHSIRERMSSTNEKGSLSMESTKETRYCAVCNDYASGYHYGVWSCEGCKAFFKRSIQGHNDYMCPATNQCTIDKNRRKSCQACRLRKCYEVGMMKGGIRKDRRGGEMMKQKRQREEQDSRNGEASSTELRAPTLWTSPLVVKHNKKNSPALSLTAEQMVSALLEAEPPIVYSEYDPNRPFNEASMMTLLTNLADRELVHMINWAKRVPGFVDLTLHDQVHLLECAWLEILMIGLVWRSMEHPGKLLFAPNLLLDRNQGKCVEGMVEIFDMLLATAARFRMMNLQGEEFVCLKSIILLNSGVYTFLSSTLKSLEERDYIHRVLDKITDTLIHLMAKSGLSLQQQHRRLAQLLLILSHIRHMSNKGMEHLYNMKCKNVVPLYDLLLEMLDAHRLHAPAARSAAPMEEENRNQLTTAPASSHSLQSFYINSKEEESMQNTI

As for `CCCCOC(=O)c1ccccc1C(=O)OCc1ccccc1`, the call in [1] and in assay [2] was inactive. Also, the AC50 in [3] was 26.6 µM (active); in assay [4], 6.82 µM (active); in [5], 9.27 µM (active); in [6], 50 µM (active); in [7] it was 24.7 µM (active); in assay [8], 7.32 µM (active). Besides, the AC50 in [9] was 7.24 µM (active); in [10] it was 7.78 µM (active); in assay [11], 9.3 µM (active); in [12], 34 µM (active).

For the compound `Oc1ccc2ccc3cccc4ccc1c2c34`, the AC50 in assay [1] is 48 µM (active); in assay [6], 83.3 µM (active); in [7], 74.6 µM (active); in [13], 79.6 µM (active). Moreover, in assay [12], the result was inactive.

As for `CCCCC(CC)COC(=O)c1ccc(C(=O)OCC(CC)CCCC)c(C(=O)OCC(CC)CCCC)c1` (configuration not stated), the outcome (in assay [1]; in [7]; with AR (gene 367)) was inactive.

On to `Oc1ccccc1Cl`, for which the call in assay [1] was inactive.

In the case of `CCC(C)c1ccc(O)cc1` (configuration not stated), the compound was called inactive in assay [1]. The half-maximal activity concentration (AC50) in assay [6] was 50 µM (active); in assay [7], 61.6 µM (active); in assay [13], 89.2 µM (active).

For `[Cl-].[Cl-].[Hg+2]`, the AC50 in [1] was 10.4 µM (active); in assay [6] it was 4.59 µM (active); in assay [7], 5.66 µM (active); in assay [13], 16.9 µM (active); in assay [12], 1.36 µM (active).

Regarding `Cc1cc(N=Nc2ccccc2C)ccc1N`, the concentration at half-maximal activity (AC50) in assay [1] was 3.76 µM (active); in assay [6] it was 66.1 µM (active); in assay [7] it was 42.2 µM (active); in [13], 50 µM (active).

On to `CO[C@@H]1[C@H](OC(=O)NC(=O)CCl)CC[C@]2(CO2)[C@H]1[C@@]1(C)O[C@@H]1CC=C(C)C`, for which the call in assay [1] was inactive. Besides, the values for the concentration at half-maximal activity (AC50) in assay [6], in assay [7] and in assay [12] were 0.00152 µM (active), 3.27 µM (active) and 0.0978 µM (active), respectively.

Consider `COC(=O)c1ccccc1N`, for which the compound was classed as inactive in assay [1] and in [13].

Take `Nc1ccc(Cc2ccc(N)cc2)cc1`: the compound was called inactive in [1] and in assay [6]. For the same compound, in assay [7], the AC50 is 28.1 µM (active).

On to `Nc1cc(Cl)cc(C(=O)O)c1Cl`, for which the result in [1], in [6], in [7] and in assay [13] was inactive.

For the compound `Cc1ccc(N=C=O)cc1N=C=O`, the AC50 is 22.6 µM (active) in assay [1], 25.1 µM (active) in [6] and 24 µM (active) in assay [7].

With `C=CCc1ccc2c(c1)OCO2`, the compound was called inactive in assay [1], in assay [6], in assay [7] and in assay [13].

Consider `O=C(N[C@H](c1ccccc1)[C@@H]1CN2CCC1CC2)c1c(Cl)ccc(C(F)(F)F)c1Cl`, for which the half-maximal activity concentration (AC50) is 62.8 µM (active) in assay [6], 55.8 µM (active) in assay [7] and 61.2 µM (active) in [13].

As for `Cn1cc(-c2ccccc2)c(=O)c(-c2cccc(C(F)(F)F)c2)c1`, the AC50 in assay [6] and in [7] was 50 µM (active) in each case.

As for `CC(O)CCO` (configuration not stated), the compound was classed as inactive in assay [6], in [7] and in [13].

As for `O=C(Nc1ccccc1)c1ccccc1I`, the compound was called inactive in assay [6], in assay [7] and in [13].

On to `CC(C)(O)c1cnn2c(-c3ccc(F)c(-c4c(F)cccc4C#N)c3)cnc2n1`, for which the outcome in [6] was inactive. In assay [7], the AC50 is 51.1 µM (active).

The AC50 is the concentration giving half of the maximal activity seen.
